# Assay results reported in PubChem BioAssay.
# Calls of active or inactive are those of the source.
# How the values were obtained:
# [1] = binders of probe aFSTL3 on microarray, primary screen, stem cell growth factor project, biochemical, small-molecule microarray, fluorescence 635/667 (AID 1064); conditions: higher = more signal;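 also: measures binding of the biotinylated anti-FSTL3 antibody to printed compounds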
# [2] = binders from COS7 lysate, DM2A8 probe, primary screen, torsin A project, cell lysate, small-molecule microarray, fluorescence 635/667 (AID 1065); conditions: higher = more signal, COS7 lysate expressing mutant human TOR1A
# [3] = binders of probe aFGF2 on microarray, primary screen, stem cell growth factor project, biochemical, small-molecule microarray, fluorescence 635/667 (AID 1067); conditions: higher = more signal;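 also: measures binding of biotinylated aFGF2 protein to printed compounds on slides; z-score merges feature fluorescence and signal-to-noise across triplicate slides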
# [4] = binders of probe aFGF10 on microarray, primary screen, stem cell growth factor project, biochemical, small-molecule microarray, fluorescence 635/667 (AID 1071); conditions: higher = more signal;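 also: score merges 667 nm spot intensity and signal to noise from triplicate slides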
# [5] = molecular target: Neurogenic locus notch homolog protein 2 (Homo sapiens) (UniProt Q04721); assay: Notch2 binders on small-molecule microarrays, primary screen, biochemical, small-molecule microarray, 635 nm fluorescence, stem cell growth factors (AID 1073); conditions: Notch2 binding, higher = more signal
# [6] = molecular target: Pro-neuregulin-1, membrane-bound isoform (Homo sapiens) (UniProt Q02297); assay: NRG1 binders on small-molecule microarrays, primary screen, psychiatric disease protein project, biochemical, small-molecule microarray, fluorescence 635/667 (AID 1075); conditions: NRG1 binding, 635 nm fluorescence, higher = more signal;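 also: score combines 667 nm spot fluorescence with signal to noise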
# Chain of Pro-neuregulin-1, membrane-bound isoform (Homo sapiens) (Q02297 whole entry, looked up, the tested form may be a part, canonical isoform): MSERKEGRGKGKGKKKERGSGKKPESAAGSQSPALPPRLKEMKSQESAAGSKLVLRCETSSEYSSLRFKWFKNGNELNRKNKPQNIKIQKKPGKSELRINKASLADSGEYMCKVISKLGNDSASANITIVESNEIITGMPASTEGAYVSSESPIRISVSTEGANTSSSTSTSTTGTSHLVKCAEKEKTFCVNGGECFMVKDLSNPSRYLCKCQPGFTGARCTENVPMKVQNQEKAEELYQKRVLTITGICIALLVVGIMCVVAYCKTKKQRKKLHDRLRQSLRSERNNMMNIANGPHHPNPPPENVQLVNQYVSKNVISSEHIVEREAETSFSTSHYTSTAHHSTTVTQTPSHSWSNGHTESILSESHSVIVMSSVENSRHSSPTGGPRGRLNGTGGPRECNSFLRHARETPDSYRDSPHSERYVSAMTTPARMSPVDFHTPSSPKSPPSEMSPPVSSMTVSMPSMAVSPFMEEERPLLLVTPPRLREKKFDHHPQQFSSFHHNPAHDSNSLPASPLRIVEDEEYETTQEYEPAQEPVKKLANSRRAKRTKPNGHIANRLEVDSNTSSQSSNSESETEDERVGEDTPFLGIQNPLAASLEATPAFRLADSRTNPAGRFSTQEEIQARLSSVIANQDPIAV
# [7] = system: Neuregulin-1 EGF-like domain; assay: binders of neuregulin-1 EGF-like domain, primary screen, biochemical, small-molecule microarray, 635 nm fluorescence (AID 1081); conditions: small-molecule microarray binding, higher = more signal;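 also: binding of the protein to compounds printed on small-molecule microarray slides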
# [8] = FRG1 promoter luciferase signal modulators, primary screen, FRG1 inhibition for FSHD, cell-based, C2C12 myotubes, firefly/Renilla luciferase, luminescence (AID 1084); conditions: higher = more signal, called active from +8 up or from −8 down
# [9] = binders of probe aFST on microarray, primary screen, stem cell growth factor project, biochemical, small-molecule microarray, fluorescence 635/667 (AID 1086); conditions: higher = more signal;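 also: score merges 667 nm fluorescence with signal-to-noise of each printed compound spot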
# [10] = binders of probe aHhip on microarray, primary screen, stem cell growth factor project, biochemical, small-molecule microarray, fluorescence 635/667 (AID 1087); conditions: higher = more signal;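 also: score merges spot fluorescence at 667nm with spot signal to noise ratio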
# [11] = system: PRMT1 (protein arginine N-methyltransferase 1); assay: PRMT1 binders on small-molecule microarrays, primary screen, biochemical, small-molecule microarray, 635 nm fluorescence (AID 1088); conditions: small-molecule microarray binding, higher = more signal;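 also: binding of Prmt1 protein to compounds spotted on small-molecule microarray slides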
# [12] = yeast growth modulation, basal conditions, primary screen, YJM789 clinical isolate, OD600, 24 h (AID 1089);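 also: growth of clinical yeast isolate S. cerevisiae YJM 789 seeded 1000 cells per well; test concentration not given here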; conditions: S. cerevisiae YJM789 growth, higher = more signal, called active from +8 up or from −8 down
# [13] = fission yeast growth modulation, primary screen, strain 972, OD600, 24 h, no modulator (AID 1090);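 also: basal condition with compound alone and no growth modifier present; test concentration not given here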; conditions: S. pombe 972 growth, higher = more signal, called active from +8 up or from −8 down
# [14] = S. cerevisiae growth modulation with rapamycin, primary screen, strain BY4716, OD600, 96 h (AID 1091); conditions: higher = more signal, called active from +8 up or from −8 down; also: test concentration not given here
# [15] = molecular target: Torsin-1A-interacting protein 2 (Homo sapiens) (UniProt Q8NFQ8); assay: LULL1 binders on small-molecule microarray, primary screen, cell lysate, human LULL1 lysate, 635/667 nm fluorescence (AID 1092); conditions: hLULL1 lysate binding, 635 nm fluorescence, higher = more signal;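 also: probe is lysate of COS7 cells overexpressing human LULL1; score merges per-feature 667 nm fluorescence with signal-to-noise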
# Chain of Torsin-1A-interacting protein 2 (Homo sapiens) (Q8NFQ8 whole entry, looked up): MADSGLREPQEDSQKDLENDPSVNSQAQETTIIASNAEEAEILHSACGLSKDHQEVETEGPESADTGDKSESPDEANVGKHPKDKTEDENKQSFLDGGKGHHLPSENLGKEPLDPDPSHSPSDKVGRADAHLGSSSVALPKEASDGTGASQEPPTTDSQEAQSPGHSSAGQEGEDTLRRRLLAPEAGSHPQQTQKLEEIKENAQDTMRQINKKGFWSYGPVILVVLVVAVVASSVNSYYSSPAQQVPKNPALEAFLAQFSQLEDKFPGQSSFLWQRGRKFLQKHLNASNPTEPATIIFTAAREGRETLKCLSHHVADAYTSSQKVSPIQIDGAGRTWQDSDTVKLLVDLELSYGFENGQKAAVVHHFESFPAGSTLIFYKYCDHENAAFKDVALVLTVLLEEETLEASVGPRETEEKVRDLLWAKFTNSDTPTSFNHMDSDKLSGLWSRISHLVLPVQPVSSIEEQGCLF
# [16] = E. coli growth modulation, two-sided OD650, primary screen, E. coli filamentation project, strain DRC41, 24 h (AID 1093); conditions: OD650, 24 h, higher = more signal, called active from +8 up or from −8 down;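 also: MC1000 strain lacking acrAB efflux and sulA so SOS filamentation is blocked; test concentration not given here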
# [17] = small-molecule microarray binders of probe aLefty2, primary screen, biochemical, biotinylated probe, 635/667 nm fluorescence (AID 1094); conditions: higher = more signal;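 also: score merges spot fluorescence near 667 nm with spot signal-to-noise ratio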
# [18] = system: Noggin (protein binding on small-molecule microarray); assay: Noggin binders on small-molecule microarray, primary screen, biochemical, 635/667 nm fluorescence (AID 1095); conditions: 635 nm fluorescence, higher = more signal;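 also: score merges 667 nm feature fluorescence with signal to noise over triplicate slides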
# [19] = molecular target: Neurogenic locus notch homolog protein 3 (Homo sapiens) (UniProt Q9UM47); assay: NOTCH3 binders on small-molecule microarray, primary screen, biochemical, 635/667 nm fluorescence (AID 1096); conditions: NOTCH3 binding, 635 nm fluorescence, higher = more signal
# Chain of Neurogenic locus notch homolog protein 3 (Homo sapiens) (Q9UM47 whole entry, looked up): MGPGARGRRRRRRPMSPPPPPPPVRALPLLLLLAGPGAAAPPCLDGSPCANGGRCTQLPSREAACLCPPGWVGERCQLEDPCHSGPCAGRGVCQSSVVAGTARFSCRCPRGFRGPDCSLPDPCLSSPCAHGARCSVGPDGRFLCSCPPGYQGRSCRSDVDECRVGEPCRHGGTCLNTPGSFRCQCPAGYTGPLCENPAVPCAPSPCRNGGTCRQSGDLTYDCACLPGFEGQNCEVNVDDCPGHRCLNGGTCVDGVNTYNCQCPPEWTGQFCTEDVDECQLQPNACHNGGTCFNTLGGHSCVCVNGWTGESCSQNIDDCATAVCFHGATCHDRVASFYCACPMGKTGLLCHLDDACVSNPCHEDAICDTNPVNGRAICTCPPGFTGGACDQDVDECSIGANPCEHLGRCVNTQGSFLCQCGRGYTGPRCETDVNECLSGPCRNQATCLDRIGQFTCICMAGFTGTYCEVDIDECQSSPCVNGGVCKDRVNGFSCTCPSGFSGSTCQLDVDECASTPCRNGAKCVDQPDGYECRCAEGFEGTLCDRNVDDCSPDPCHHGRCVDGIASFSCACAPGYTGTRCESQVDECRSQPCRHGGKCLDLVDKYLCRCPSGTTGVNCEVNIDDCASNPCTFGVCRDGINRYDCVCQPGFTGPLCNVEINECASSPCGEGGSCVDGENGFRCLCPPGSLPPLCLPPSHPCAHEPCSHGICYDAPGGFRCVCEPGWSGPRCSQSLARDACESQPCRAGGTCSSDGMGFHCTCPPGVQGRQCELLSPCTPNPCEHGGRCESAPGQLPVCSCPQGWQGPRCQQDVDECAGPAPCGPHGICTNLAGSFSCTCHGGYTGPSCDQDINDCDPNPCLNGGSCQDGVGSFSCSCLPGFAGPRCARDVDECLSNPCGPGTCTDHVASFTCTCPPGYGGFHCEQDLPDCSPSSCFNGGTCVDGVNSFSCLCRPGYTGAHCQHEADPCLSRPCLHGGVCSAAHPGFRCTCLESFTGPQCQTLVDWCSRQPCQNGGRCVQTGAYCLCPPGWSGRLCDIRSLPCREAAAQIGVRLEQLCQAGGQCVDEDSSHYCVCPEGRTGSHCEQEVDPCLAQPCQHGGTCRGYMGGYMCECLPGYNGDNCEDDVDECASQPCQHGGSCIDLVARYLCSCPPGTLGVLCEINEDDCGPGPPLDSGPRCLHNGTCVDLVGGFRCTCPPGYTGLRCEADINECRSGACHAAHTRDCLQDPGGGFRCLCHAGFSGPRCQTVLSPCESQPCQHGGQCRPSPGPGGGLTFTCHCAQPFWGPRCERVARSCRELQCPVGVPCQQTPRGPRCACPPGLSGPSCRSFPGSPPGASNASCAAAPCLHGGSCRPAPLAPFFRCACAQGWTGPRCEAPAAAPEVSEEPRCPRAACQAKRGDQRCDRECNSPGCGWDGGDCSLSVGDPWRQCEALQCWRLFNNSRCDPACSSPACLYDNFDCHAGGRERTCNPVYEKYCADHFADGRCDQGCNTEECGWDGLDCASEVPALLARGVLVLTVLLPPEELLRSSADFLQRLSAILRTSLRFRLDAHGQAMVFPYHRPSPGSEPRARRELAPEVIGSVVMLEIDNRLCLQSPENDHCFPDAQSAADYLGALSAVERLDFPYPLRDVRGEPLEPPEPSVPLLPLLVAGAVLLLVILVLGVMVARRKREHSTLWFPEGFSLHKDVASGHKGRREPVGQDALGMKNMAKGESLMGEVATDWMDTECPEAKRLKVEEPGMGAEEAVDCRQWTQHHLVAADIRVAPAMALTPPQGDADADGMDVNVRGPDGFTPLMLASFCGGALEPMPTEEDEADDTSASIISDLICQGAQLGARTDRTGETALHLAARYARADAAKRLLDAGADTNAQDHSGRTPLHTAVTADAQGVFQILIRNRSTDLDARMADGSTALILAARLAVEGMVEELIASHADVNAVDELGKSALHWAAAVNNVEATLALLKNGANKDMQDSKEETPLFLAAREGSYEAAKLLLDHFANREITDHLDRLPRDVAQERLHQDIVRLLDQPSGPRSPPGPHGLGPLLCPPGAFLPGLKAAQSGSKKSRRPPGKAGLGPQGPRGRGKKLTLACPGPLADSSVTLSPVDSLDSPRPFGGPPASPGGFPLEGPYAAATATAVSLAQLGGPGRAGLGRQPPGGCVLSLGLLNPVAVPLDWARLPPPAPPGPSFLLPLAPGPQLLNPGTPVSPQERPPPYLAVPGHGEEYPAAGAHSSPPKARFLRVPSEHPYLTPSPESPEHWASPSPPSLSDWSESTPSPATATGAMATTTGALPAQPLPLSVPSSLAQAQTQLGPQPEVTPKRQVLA
# [20] = small-molecule microarray binders of probe aEGFR, primary screen, biochemical, biotinylated probe, 635/667 nm fluorescence (AID 1097); conditions: higher = more signal;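 also: probe is a biotinylated anti-EGFR antibody binding compounds printed on slides; score combines fluorescence near 667 nm and signal to noise of each spot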
SMILES,composite z-score [1],composite z-score [2],composite z-score [3],composite z-score [4],composite z-score [5],composite z-score [6],composite z-score [7],z-score [8],composite z-score [9],composite z-score [10],composite z-score [11],z-score [12],z-score [13],z-score [14],composite z-score [15],z-score [16],composite z-score [17],composite z-score [18],composite z-score [19],composite z-score [20]
CCOC(=O)[C@H](CC(C)C)NC(=O)CCC1CC(OC(=O)NCc2cccc3ccccc23)CC2(CCCC(COC(=O)NCCOc3ccccc3)O2)O1 (stereo not given in full),-0.646,0.374,-0.016,0.273,1.2,0.647,1.01,1.67 (inactive),0.0697,0.224,1.54,-0.524 (inactive),0.269 (inactive),0.231 (inactive),1.13,0.0653 (inactive),-0.177,0.317,0.859,-0.171
CO[C@H]1COC(=O)CCC[C@@H](C)[C@H](OC)COC(=O)[C@@H](C)NC(=O)CC=C[C@@H]1C,-0.467,2.11,-0.235,-0.0534,-0.314,-0.523,-0.723,0.947 (inactive),0.0835,-0.0994,1.4,-0.994 (inactive),-1.11 (inactive),0.0722 (inactive),-1.7,-0.597 (inactive),-0.145,1.27,0.571,0.0115
CC(CCN1CCCc2nc(C)c(C)cc21)=NO[C@@H](C)c1cc(-c2c(C)cc(C)cc2C)no1,-0.34,-0.685,-0.0069,0.338,0.121,0.732,0.8,-0.682 (inactive),0.0731,-0.166,0.684,0.0024 (inactive),-2.18 (inactive),-0.381 (inactive),1.33,1.74 (inactive),-0.0512,0.308,0.635,-0.0873
CC(=O)OC[C@H]1O[C@H](C#Cc2ccccc2)C=C[C@@H]1OC(C)=O,-0.306,-0.0613,-0.0474,0.346,0.32,0.232,-0.11,-0.284 (inactive),0.0157,0.281,0.48,0.444 (inactive),-2.17 (inactive),-0.747 (inactive),0.496,0.875 (inactive),-0.0836,0.653,0.812,-0.0953
COc1ccc(O[C@H]2C=C[C@@H](c3ccccc3)O[C@@H]2COC(=O)CCC(C)=NO[C@@H]2O[C@H](COC(C)=O)[C@@H](OC(C)=O)[C@H](OC(C)=O)[C@H]2OC(C)=O)cc1,-0.468,0.135,-0.152,0.608,0.424,-0.0533,0.929,1.09 (inactive),0.247,-0.236,1.44,1.2 (inactive),1.03 (inactive),0.865 (inactive),0.727,0.271 (inactive),-0.253,0.749,1.1,-0.0271
COC(=O)[C@H](C)NC(=O)CCC1CC(OC(=O)NCc2ccc3c(c2)OCO3)CC2(CCCC(COC(=O)NCc3cccc(C(F)(F)F)c3)O2)O1 (stereo not given in full),-0.0199,0.325,-0.1,0.688,0.679,0.151,0.795,-0.15 (inactive),0.307,1.19,1.42,-1.04 (inactive),0.0536 (inactive),0.253 (inactive),1.65,-0.15 (inactive),-0.0096,0.186,0.524,-0.0644
CC(C)=CCCC(C)=CCON=C1C[C@@H](O)[C@@H](O)[C@@H]2[C@@H]3C(=O)N(C[C@@H]4CCCO4)C(=O)[C@@H]3CC[C@H]12,-0.532,1.78,-0.142,0.508,0.583,0.447,1.05,-0.0588 (inactive),0.417,-0.0645,1.56,0.46 (inactive),0.948 (inactive),0.036 (inactive),1.39,0.362 (inactive),-0.111,0.987,1.08,0.122
CC(C)(C)N1C(=O)[C@H]2[C@H]3[C@H](O)[C@H](O)CC(=NOCc4ccccc4)[C@H]3CC[C@H]2C1=O,1.55,0.636,-0.0006,-0.0753,-0.224,-0.102,-0.559,0.431 (inactive),0.687,-0.119,-0.201,-0.612 (inactive),-0.925 (inactive),-0.22 (inactive),0.351,0.662 (inactive),0.439,-0.616,-0.288,-0.125
O=C1C[C@@H](O)[C@@H](O)[C@@H]2[C@@H]3C(=O)N(C[C@@H]4CCCO4)C(=O)[C@@H]3CC[C@H]12,-0.469,0.207,-0.0901,0.377,0.733,0.17,0.723,-0.0616 (inactive),0.158,-0.487,0.578,0.788 (inactive),-0.563 (inactive),0.672 (inactive),0.493,0.701 (inactive),-0.108,0.394,0.652,-0.0118
CCOC(=O)[C@H](Cc1ccccc1)NC(=O)CCC1CC(OC(=O)NCCc2ccc(F)cc2)CC2(CCCC(COC(=O)NCCOC)O2)O1 (stereo not given in full),-0.584,0.114,-0.0291,0.868,1.04,0.326,1.11,0.753 (inactive),0.169,-0.248,1.46,0.197 (inactive),0.143 (inactive),-0.16 (inactive),1.73,0.769 (inactive),-0.147,0.325,0.796,0.153
